# Source: PubChem BioAssay
# A number with no mark means an inactive call. No rule for the calls is given here.
# Biological target: Pantothenate synthetase (Mycobacterium tuberculosis (strain ATCC 25618 / H37Rv)) (UniProt P9WIL5)
# Assay: Recombinant Mtb pantothenate synthetase (PanC) inhibitors, coupled enzyme, confirmatory (AID 375);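 also: 0% = full reaction with vehicle and 100% = no enzyme background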
# Conditions: coupled enzyme assay; at 10 µM, hits give high values
# Chain of Pantothenate synthetase (Mycobacterium tuberculosis (strain ATCC 25618 / H37Rv)) (P9WIL5 whole entry, looked up): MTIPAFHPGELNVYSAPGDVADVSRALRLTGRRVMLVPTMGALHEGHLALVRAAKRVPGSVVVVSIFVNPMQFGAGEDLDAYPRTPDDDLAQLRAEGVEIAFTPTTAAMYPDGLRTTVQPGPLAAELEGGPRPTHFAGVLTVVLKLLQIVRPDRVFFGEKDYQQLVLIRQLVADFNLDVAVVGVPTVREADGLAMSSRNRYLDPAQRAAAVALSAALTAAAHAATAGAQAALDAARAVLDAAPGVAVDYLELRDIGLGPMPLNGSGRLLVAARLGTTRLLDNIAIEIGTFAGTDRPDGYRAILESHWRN
row,Structure (SMILES),inhibition [%]
1,Cn1c(=O)c2c(nc(N3CCN(c4ccccc4)CC3)n2CCCc2ccccc2)n(C)c1=O,0
2,COc1ccc2c(CC(=O)Nc3ccc(OC)c(NS(=O)(=O)c4ccc(F)cc4)c3)coc2c1,1
3,FC(F)(F)c1nnc2ccc(NCn3nnc4ccccc43)nn12,3
4,Cc1ccc2c(c1)c1c3n2CC(=C2C(=O)OC(C)(C)OC2=O)NC3CCC1 (stereo not given),6
5,COC(=O)c1[nH]c2ccccc2c1NC(=O)CN1CCC(C(N)=O)(N2CCCCC2)CC1,0
6,O=C(C1CCCCC1)N1CCC(c2nc3c(nnn3Cc3c(F)cccc3Cl)c(=O)[nH]2)CC1,0
7,O=C(NCCCn1ccnc1)c1cnn2c1NC(c1ccccc1)CC2C(F)(F)F (stereo not given),2
8,CCCc1nnc(NC(=O)NCCN2C(=O)C3C4C=CC(C4)C3C2=O)s1 (stereo not given),0
9,CC(C)c1nnc(NC(=O)Cc2cccs2)s1,0
10,CCCCCC(=O)N(CN1C(=O)CCC1=O)c1ccccc1,5
11,COc1ccc(S(=O)(=O)N2CCN(S(=O)(=O)c3ccc4c(c3)OCCO4)CC2)cc1C,0
12,CN1C(=O)C(O)(CC(=O)c2ccc(F)cc2)c2cc(Br)ccc21 (stereo not given),0
13,O=c1oc2ccccc2n1CCn1c2ccccc2c2nc3ccccc3nc21,0
14,CC1CCCCC1NC(=O)CCCc1nc2ccccc2c(=O)[nH]1 (stereo not given),0
15,CCCc1cc(-c2n[nH]c(C)c2-c2ccc(C(=O)OCC)o2)c(O)cc1O,6
16,Cc1[nH]c(=O)[nH]c(=O)c1S(=O)(=O)Nc1ccc(Oc2ccccc2)cc1,6
17,CCOc1ccc(NS(=O)(=O)c2ccc(OCC(=O)N3CCCC3)cc2)cc1,0
18,Cc1cc(-c2ccccc2)nc2cc(C(=O)NCCCn3ccnc3)nn12,7
19,N#CCc1c(C#N)c(N)nc(N2CCN(S(=O)(=O)c3ccccc3)CC2)c1C#N,6
20,O=C(NCc1ccco1)C1(S(=O)(=O)c2ccc(Cl)cc2)CC1,0

row,Structure (SMILES),inhibition [%]
1,CCS(=O)(=O)N1CCC(C(=O)NC2CCCCC2)CC1,0
2,COC(=O)c1sccc1NC(=O)c1csc(C)c1,6
3,COc1ccc(CNc2oc(-c3cccc4ccccc34)nc2C#N)cc1,0
4,Cn1nnnc1SCc1cn2cccnc2n1,0
5,Cn1c(=O)c(=O)n(C)c2cc(S(=O)(=O)CCC(=O)N3CCOCC3)ccc21,0
6,Cc1ccc2c(c1)N(CC(=O)Nc1ccc3c(c1)OCCO3)C(=O)CO2,0
7,COc1cccc(NC(=O)N2CCCC2C(=O)Nc2ccc3c(c2)OCO3)c1 (stereo not given),4
8,COc1ccc(OC)c(Nc2ncnc3c2cnn3-c2ccccc2)c1,0
9,COC(=O)C1(C(=O)OC)Sc2ccccc2C1=O,3
10,Cc1csc(NC(=O)CCn2c(=O)oc3ccccc32)n1,1
11,O=C(NCC(c1cccnc1)N1CCOCC1)c1ccco1 (stereo not given),2
12,CCCCCn1c(CCNC(=O)CCC)nc2ccccc21,0
13,COc1ccc(C(=O)N2CCCc3ccccc32)cc1,0
14,COc1cccc(Nc2nnc(SCC(=O)N3CC(C)OC(C)C3)s2)c1 (stereo not given),2
15,NS(=O)(=O)c1ccc(NC(=O)N[C@@H](Cc2ccccc2)C(=O)O)cc1,0
16,Cc1nc2sc(C#N)c(N)c2c2c1CCCC2,2
17,O=C(COc1cccc(Oc2ccccc2)c1)Nc1ncccn1,2
18,CCc1cc2c(NCCC(=O)O)nc(C)nc2s1,1
19,O=C(Nc1ccc2c(c1)OCO2)c1ccc(CN2CCOCC2)cc1,1
20,Cc1nc2ccccn2c1/C(O)=C1\C(=O)C(=O)N(CCCN(C)C)C1c1ccc(F)cc1 (stereo not given),4
